# Laboratory results from PubChem BioAssay (Tox21).
# Several values for one entry are separate records, joined by “and”; a condition that tells them apart may be missing. Identical values can stand only once. Records with an inconclusive call do not appear. Values without a mark were called inactive. Activity calls are given as the source filed them. The call rests on the fitted dose curve; in most records, active means well fitted cell-killing curve with a large enough effect in the repeat runs; inconclusive means weak or mixed curves, or effect the other way; inactive means flat fitted curve, though single readings scatter.
# Assay: qHTS assay to identify small molecule antagonists of the constitutive androstane receptor (CAR) signaling pathway - cell viability counter screen (AID 1224837); further: nearly all actives have a fitted effect of over 45% in size
# Conditions: HepG2-CYP2B6-hCAR viability, CellTiter-Fluor, 23 h, co-treated with 50 nM CITCO; series mostly up to 92.4 µM; activity change, negative = cytotoxicity: at the top concentration
# Source text: National Center for Advancing Translational Sciences [NCATS]
# NIH Chemical Genomics Center [NCGC]
# U.S. Environmental Protection Agency [EPA]
# National Institutes of Environmental Health Sciences [NIEHS]
# National Toxicology Program [NTP]
# U.S. Food and Drug Administration [FDA]
# The constitutive androstane receptor (CAR) is a nuclear receptor which regulates multiple drug metabolizing enzymes (DMEs) and transporters. Activating CAR will generally increase the transcription and subsequent translation of CYP2B6 and CYP3A4. These two DMEs represent about 50% of the drug metabolizing potential in the body. When CAR is deactivated, the metabolizing potential in the body will decrease, subsequently increasing the toxicity in the body or lowering the therapeutic potential of a pro-drug. Recently, there have also been studies performed indicating CARs role in energy metabolism and cancer therapy. Therefore, inhibiting CARs activity could have a potential effect on diabetes and cancer. Identifying environmental toxins and compounds which modulate CAR, through the use of the Tox21 10K compound collection, will be an important step in determining the toxicity and potential therapeutic effects these factors will have on the human body. To differentiate true CAR antagonists from cytotoxic substances, the assay is multiplexed with a cell viability assay.
# Tox21 Assay Protocol Summary:
# A double-stable (hCAR and CYP2B6-2.2kb) transfected cell line, derived from human hepatoma (HepG2) cells, was utilized for the duration of the quantitative high-throughput screens. The HepG2-CYP2B6-hCAR cells were dispensed at 2500 cells/4 uL/well in 1536-well white solid bottom plates using a Multidrop Combi. After the assay plates were incubated at 37 C/5% CO2 for 4 hrs, 23 nL of compounds at 15 concentrations (from 5-48 columns) or positive control (from 1 to 4 columns) were transferred to the assay plates using a Pintool station. One uL of CITCO (final concentration = 50 nM) was added, using a Flying Reagent Dispenser, inside each well. After a 23 hr incubation period at 37 C/5% CO2, 1 uL of CellTiter-Fluor reagent was added into each well of the assay plates using a Flying Reagent Dispenser. The fluorescence intensity in the plates was then measured using a ViewLux plate reader.
# On the % scale 0 is the no-effect control and ±100 the full control effect; potency means the concentration at half of the fitted maximal effect.
SMILES,"activity change, negative = cytotoxicity",Potency
CCCCCCOC(=O)C(C)CC (stereo not given),-3.05%,–
O=C1OC2(c3ccc(O)cc3Oc3cc(O)ccc32)c2ccc(N=C=S)cc21,5.96%,–
COC(=O)Nc1nc2ccc(C(=O)c3ccccc3)cc2[nH]1,-14.4% [at 42.5 µM],–
CCCNCCC,1.44%,–
O=C(O)CCN(C1(C(=O)NO)CCCC1)S(=O)(=O)c1ccc(Oc2ccc(F)cc2)cc1,-5.23%,–
C=CCn1c(=O)n(CC=C)c(=O)n(CC=C)c1=O,2.49%,–
C[C@@H](O)[C@H](N)C(=O)O,9.9% [at 19 µM],–
O=S(=O)(O)c1ccc(N=Nc2c(O)ccc3ccccc23)cc1,–,30.6 µM (active)
CN(C)CCN1CCN(c2cccc(Cl)c2)C1=O,0.526% [at 42.5 µM],–
Cl[Si](Cl)(c1ccccc1)c1ccccc1,1.73%,–
CC(C)(C)C1CCC(=O)CC1,3.2%,–
OC1CCCc2ccccc21 (stereo not given),-0.7%,–
CC1=CCC(=C(C)C)CC1,-2.74%,–
C=C(CC)C(=O)c1ccc(OCC(=O)O)c(Cl)c1Cl,-17% [at 42.5 µM],–
CCOC(=O)c1ccc(C2CCC(NC[C@H](O)COc3ccc(O)c(NS(C)(=O)=O)c3)CC2)cc1 (stereo not given in full),-16.3%,–
CCCC[P+](C)(CCCC)CCCC,5.93%,–
CC(C)Cn1cnc2c(N)nc3ccccc3c21,-10.6% [at 19 µM],–
C=Cc1cccc(C)c1,–,inactive
CCC(C)n1ncn(-c2ccc(N3CCN(c4ccc(OC[C@H]5CO[C@](Cn6cncn6)(c6ccc(Cl)cc6Cl)O5)cc4)CC3)cc2)c1=O (stereo not given in full),2.69% [at 42.5 µM],–
CC(C)NC[C@@H](O)COc1ccc(CC(N)=O)cc1,-0.39% [at 42.5 µM],–

SMILES,"activity change, negative = cytotoxicity",Potency
O=C(O)[C@H](O)[C@@H](O)[C@H](O[C@@H]1O[C@H](CO)[C@H](O)[C@H](O)[C@H]1O)[C@H](O)CO,4.35% [at 42.5 µM],–
Cc1ccc(N/N=c2\c(=O)cc/c(=N\Nc3ccc(S(=O)(=O)O)cc3)c2=O)c(C)c1,–,48.6 µM (active)
O[C@@H]([C@H](O)[C@H](O)CBr)[C@H](O)CBr,15.5%,–
CCCCC/C=C\C/C=C\CCCCCCCC(=O)O,–,inactive
Cc1ccc(-c2ccccc2)cc1,-1.42%,–
FC(F)(F)c1cccc(Cl)c1,-4.15%,–
CN(C)Cc1cc(C(C)(C)C)c(O)c(C(C)(C)C)c1,10.4%,–
CCN(CC)C(=O)c1cc(S(=O)(=O)Cc2ccccc2)c(N2CCC(c3ccccc3)CC2)cc1N(CC)CCN(C)C,–,24.1 µM (active)
Nc1nc2c(ncn2COCCO)c(=O)[nH]1,1.15% [at 42.5 µM],–
Sc1nc2ccccc2s1,5.85%,–
COc1ccc2c(c1)c(CC(=O)OC/C=C(\C)CC/C=C(\C)CCC=C(C)C)c(C)n2C(=O)c1ccc(Cl)cc1,5.6% [at 42.5 µM],–
CC1(C)CCC[C@]2(C)[C@H]3CC(=O)O[C@]3(C)CC[C@@H]12,3.65%,–
CN1CCCCC1CCN1c2ccccc2Sc2ccc(S(C)=O)cc21 (stereo not given),-26.3% [at 42.5 µM],–
Cc1nc(-c2ccc(Cl)cc2)oc1COC(C)(C)C(=O)O,-0.884% [at 42.5 µM],–
O=C(/C=C/c1ccccc1)OC/C=C/c1ccccc1,9.26%,–
C1CCC(SSC2CCCCC2)CC1,2.55%,–
CCCCCCCCCCCCCC[N+](C)(C)C,–,13.2 µM (active) and 27.3 µM (active)
COC(C)=O,2.63%,–
CC(C)(C)c1ccc(C(O)CCCN2CCC(C(O)(c3ccccc3)c3ccccc3)CC2)cc1 (stereo not given),–,26.6 µM (active)
C[C@H]1NCc2cc(-c3ccc4c(=O)c(C(=O)O)cn(C5CC5)c4c3OC(F)F)ccc21,-0.799% [at 19 µM],–
